Compound activity as filed in PubChem BioAssay.
The list is not random: actives were taken first. Their share in the collection is about 8.6%.
Marburg entry = qHTS for Inhibitors of binding or entry into cells for Marburg Virus | AID 720532, 2013 | Potency, µM (doses to about 49.2 µM), without a hit: top-dose activity change, negative = inhibition, hits mostly inhibitors | 6.5% of 18,000 active | Marburg virus pseudotype entry/binding inhibition, cell-based
LASV entry inh = qHTS for Inhibitors of binding or entry into cells for Lassa Virus | Lassa virus pseudotyped entry inhibition, cell-based qHTS | Potency, µM (series often up to 49.2 µM), inactives show top-dose activity change, negative = inhibition, most hits filed as inhibitors | 4.1% of 18,000 active | AID 720533, 2013
Starred values were filed as active, the others as inactive; ? = inconclusive; / = no result shown; ! = repeats disagree; [ ] = remark or other dose. Calls come from the whole dose curve; tested in HEK293 cells. % is set by controls: 0 for no effect and ±100 for the full control effect; potency is the fitted concentration of half-maximal effect.

SMILES | Marburg entry | LASV entry inh
CC[C@]1(O)CC(O[C@@H]2CC(N(C)C)C(O)C(C)O2)c2c(cc3c(c2O)C(=O)c2c(O)ccc(O)c2C3=O)C1C(=O)OC (stereo partly drawn) | ? | -3%
CC(C)CN[S+](=O)([O-])c1ccc(Br)cc1N1CCC[C@H]1CO | 14% | 15%
CC[C@H]1OC(=O)[C@H](C)[C@@H](O[C@H]2C[C@@](C)(OC)[C@@H](O)[C@H](C)O2)[C@H](C)[C@@H](O[C@@H]2O[C@H](C)C[C@H](N(C)C)[C@H]2O)[C@](C)(O)C[C@@H](C)[C@@H]2N[C@@H](COCCOC)O[C@@H]([C@H]2C)[C@]1(C)O | 7.1µM* | -1%
CCC(COC)NC(=O)c1cnn(-c2ncc3c(n2)-c2ccccc2CCC3)c1C (stereo not drawn) | 5% | -18%
CCCCCC(=O)N1C[C@@H](n2cc(-c3ccc(F)cc3)nn2)[C@H](O)C[C@H]1c1ccccc1 | ? | -15%
O=C(Nc1cccc2c(=O)cc(-c3nn[nH]n3)oc12)c1ccc(OCCCCc2ccccc2)cc1 | 12% | -5%
CC(C)C[C@H]1COc2c(Cl)cccc2S(=O)(=O)N1Cc1cccc(F)c1 | -24% | 4%
CCOC(=O)OC[C@H]1O[C@H](c2cc(C)cc(C)c2)C=C[C@H]1OC(=O)OCC | 2%[8.59 µM] | 4%[8.59 µM]
C=C(C)C(=O)OC[C@@H]1CN2[C@H](c3ccc(Br)cc3)[C@H](C)CC[C@H]2C(=O)O1 | 46%[8.59 µM] | 11%[8.59 µM]
CN1CCC(=C2c3ccccc3CCc3sccc32)CC1 | 11µM* | 22µM*!
CC(N)C(O)c1cccc(O)c1 (stereo not drawn) | -23% | 0%
CCC1(C2CCN(C(=O)c3ccc(C)cc3C)CC2)NC(=O)N(CCc2scnc2C)C1=O (stereo not drawn) | -16% | -4%
CO[C@@H]1CC[C@@]2(C)[C@@H](CC[C@@]3(C)[C@H]2CC=C2[C@H]4CC(C)(C)[C@H](O)[C@@H](OC(C)=O)[C@]4(CO)[C@H](O)C[C@]23C)[C@@]1(C)CO (tested in a mixture with another compound) | -24%[17.8 µM] | 9%[17.8 µM]
CCCCCCCCCCCCCCCC[N+](C)(C)C | 8.9µM*! | ?
C[C@@H]1CC=C[C@@H]2[C@H]1C(=O)N(Cc1ccccc1)[C@H]2c1cccc(Br)c1 | 3% | 37%
C[N+]1(C)CCC(OC(=O)C(O)(c2ccccc2)C2CCCC2)C1 (stereo not drawn) | 8% | ?
CC(C)C[C@@H](C=O)NC(=O)[C@H](CC(C)C)NC(=O)[C@H](CC(C)C)NC(=O)OCc1ccccc1 | ? | 3.5µM*
COc1cc(-c2cnc3ccccc3c2)cc2c1OCCN(C(=O)CCC(=O)c1ccc(F)cc1)C2 | -15% | -7%
CSc1nnc(CCNC(=O)/C=C/c2cccc(F)c2)n1-c1ccc(F)cc1 | 12% | -12%
CCN(CC)CCOC(=O)C(Cc1cccc2ccccc12)CC1CCCO1 (stereo not drawn) | 10µM* | ?
S=C=Nc1cccc(C2(N3CCCCC3)CCCCC2)c1 | ? | 14µM*
CCC1CN2CCC1CC2C(O)c1ccnc2ccc(OC)cc12 (stereo not drawn) | 20µM* | ?
O=c1[nH]c2ccccc2n1CCCN1CCC(n2c(=O)[nH]c3cc(Cl)ccc32)CC1 | 13µM*! | ?
CNCC[C@H](Oc1cccc2ccccc12)c1cccs1 | 7.9µM* | 22µM*
CC(C)(c1ccc(OCC2CO2)cc1)c1ccc(OCC2CO2)cc1 (stereo not drawn) | 7.1µM*! | 8.9µM*!
SMILES | Marburg entry | LASV entry inh
COC(=O)/C=C\c1cc(O)ccc1O | 10µM* | 25µM*
c1ccc(C2(c3ccccc3)CC2C2=NCCN2)cc1 (stereo not drawn) | 2% | 2%
C[C@@H]1CN(Cc2ccc3c(c2)CN(Cc2cccn2-c2cccnc2)CCO3)C[C@H](C)O1 | -27% | 2%
OC[C@H]1O[C@@H](n2cnc3c(NCc4ccco4)ncnc32)[C@H](O)[C@@H]1O | 13µM* | ?
CN(C)CCOC1=Cc2ccccc2Sc2ccc(Cl)cc21 | 13µM* | ?
CCN1C[C@]2(C)CC[C@H](OC)[C@@]34[C@H]1C1(OCO[C@@]15C[C@H](OC)C1C[C@]3(O)C5[C@H]1OC)[C@@H](O)[C@H]24 | -8% | 6%
CCCCCCCCCCCCCCC[C@@H](O)[C@H](CO)NC(C)=O | 6% | 0%
CCCCN1CCC[C@@H]1CNC(=O)c1cc(C#N)c2ccccc2c1OC | 14µM* | ?
Cc1ccc(CN2C[C@H](Sc3ccccn3)C[C@H]2C(=O)Nc2ccc3sc(C)nc3c2)c(C)c1 | -12% | -12%
COC(=O)C1=C(C)NC(C)=C(C(=O)NCCCN2CCC(c3ccccc3)(c3ccccc3)CC2)C1c1ccc([N+](=O)[O-])cc1 (stereo not drawn) | 3.2µM* | ?
O=c1c2ccccc2[se]n1-c1ccccc1 | 22µM*! | 25µM*!
CC(=O)OC1CC[C@]2(C)C(CC(OC(C)=O)[C@]3(C)C2CC[C@@]2(C)C(c4ccoc4)OC(=O)C4O[C@]432)C1(C)C (stereo partly drawn) | ? | 0%
COC[C@H](c1ccc(C(F)(F)F)cc1)N1CCN(C2(C)CCN(C(=O)c3c(C)ncnc3C)CC2)C[C@H]1C | -15% | -21%
Nc1c2ccccc2nc2ccccc12 | 14µM* | ?
C#CCN1C(=O)[C@]2(O[C@H](COc3ccccc3)CC3=C2CCC3)c2ccccc21 | -41%[8.59 µM] | /
COc1cc2c(cc1OC)[C@@H]1O[C@](c3ccsc3)(C2)Oc2cc(-c3ccccc3)oc(=O)c21 | ? | 17%[8.59 µM]
CC(=O)[C@@]12C3[C@@H](CCN3C(=O)N[C@H]1c1ccccc1)[C@H]2c1ccccc1 (stereo partly drawn) | 21%[8.59 µM] | -4%[8.59 µM]
CCC(=O)N[C@@H]1c2ccccc2C2(CCN(Cc3ccccn3)CC2)[C@H]1OC | 9% | -4%
CN(CCc1ccc(Cl)c(Cl)c1)C[C@@H](O)COc1ccc(NS(C)(=O)=O)cc1 | 14µM* | -21%
C=C1CCC(O)C/C1=C/C=C1\CCC[C@@]2(C)C(C(C)/C=C/C(C)C(C)C)CC[C@@H]12 (stereo partly drawn) | -29% | -22%
Cc1cc2c(nc1C)CCCN2CC(O)CN1CCN(C)CC1 (stereo not drawn) | 18%[8.59 µM] | -17%[8.59 µM]
CCOC(=O)C1=C[C@@]2(CC)CCCN3CCc4c(n1c1ccccc41)C32 (stereo partly drawn) | 10µM* | -7%
O=C(O)c1ccccc1O | 5% | -6%
O=C(/C=C\c1ccc(O)c(O)c1)O[C@@H](Cc1ccc(O)c(O)c1)C(=O)O | ? | -16%
COc1cc([C@@H]2c3cc4c(cc3[C@@H](OC3OC5COC(C)OC5C(O)C3O)[C@H]3COC(=O)[C@H]23)OCO4)cc(OC)c1O (stereo partly drawn) | ? | 7.9µM*
c1ccc(Nc2ncc(-c3ccccc3)o2)cc1 | -41% | 5µM*
CC(=O)Nc1ccc(OCCOCCOc2ccc(NC(C)=O)cc2)cc1 | 4% | ?
COc1cc2c(c(OC)c1OC)C(c1ccccc1)(c1ccccc1)CC2NC(=O)C(F)(F)F (stereo not drawn) | -10%[8.59 µM] | 10%[8.59 µM]
C=C(C)[C@]12C[C@@H](C)[C@@]34O[C@](Cc5ccccc5)(O[C@@H]1[C@@H]3C=C(COC(=O)Cc1ccc(O)c(OC)c1)C[C@]1(O)C(=O)C(C)=C[C@@H]41)O2 | 16µM* | ?
O[C@@](CCN1CCCCC1)(c1ccccc1)[C@@H]1C[C@H]2C=C[C@@H]1C2 | ? | -10%[17.8 µM]
